# Data: PubChem BioAssay (NCI)
# Where “and” joins values, the source holds several entries; their conditions need not be identical. Equal values may be shown once. Compounds without any hit were thinned out: in the full panel of roughly 83,000, 20% have a hit.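 Step 1: grow cells in 96-well plates. Step 2: add test compound at a single concentration. Step 3: incubate 48 h. Step 4: record percent growth.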 Values without a mark were called inactive. Calls of active or inactive are those of the source. The calls were made as follows: active = growth percent below 10; inactive = the rest.
# Test system: MALME-3M melanoma
# Assay: NCI-60 one-dose screen, 48 h (100 = growth as untreated, 0 = no growth, -100 = all killed)
# Conditions: 10 µM unless noted
row,SMILES,growth
1,O=c1ccc(Cn2c(C(F)(F)F)cc3c(Cl)ncnc32)c[nH]1,91.4%
2,CC[C@]12C=CCN3CC[C@]4(C(=C(C(=O)OC)C1)Nc1cc(OC)c([C@@H]5[C@H]6O[C@H]6[C@@]6(CC)CC(C(=O)OC)=C7Nc8cc(O)ccc8[C@@]78CCN5[C@@H]68)cc14)[C@@H]32,-77.4% (active)
3,COc1ccc2[nH]cc(-c3cc4nc(-c5cn(C)c6ncccc56)cc(N)n4n3)c2c1,-60.6% (active)
4,COc1ccc2[nH]c(=O)cc(-n3ncc(C(=O)/C=C/c4cc(OC)c(OC)c(OC)c4)c3C)c2c1,-25.7% (active)
5,COc1ccc(/C=C/c2nc3ccccc3n3c(-c4cccc([N+](=O)[O-])c4)nnc23)cc1,-69.7% (active)
6,O=C(Nc1ccc(Cl)c(C(F)(F)F)c1)N1CCN(c2cc(-c3cn(-c4ccccc4)nc3-c3cccc(O)c3)ccn2)CC1,-31.4% (active)
7,O=C1Nc2ccccc2/C1=C/C(=O)c1cc2ccccc2oc1=O,10.9%
8,CN1CCN(C(=O)Oc2cc3c(c4ccccc24)[C@H](CCl)CN3C(=O)c2cc3cc(OCCCN4CCC4)ccc3[nH]2)[C@H]2CSSC[C@H]21,-64.8% (active)
9,NS(=O)(=O)c1ccc(Nc2nc(N/N=C/c3cc(Br)c(O)c(Br)c3)nc(Nc3ccccc3)n2)cc1,42%
10,COc1ccc2c(c1)C(Sc1ccc(Cl)cc1)c1c(nc(N)c(C#N)c1N)O2 (configuration not stated),82.2%
11,CS(=O)(=O)Nc1cccc(-n2c(COc3ccc(OC(F)(F)F)cc3)nc3ccccc32)c1,89.6% and 102%
12,OCCn1cc(-c2nc3ccc4[nH]ncc4c3c3c2CCCC3)cn1,24.1%
13,Cn1cc(-c2cc(N)n3nc(-c4c[nH]c5ccc(F)cc45)cc3n2)c2cccnc21,-93% (active)
14,COc1ccc2c(c1)N=c1c-2cc2c(O)[nH]c(=S)n2c1=O,54.8%
15,O=C(NN1C(=O)/C(=C/C=C/c2ccc([N+](=O)[O-])o2)SC1=S)c1ccncc1,-91.7% (active)
16,Cn1cc(-c2cc(N)n3nc(-c4c[nH]c5ccccc45)cc3n2)c2cc(Br)ccc21,-76.9% (active)
17,Cn1cc(-c2cc(N)n3nc(-c4c[nH]c5ccccc45)cc3n2)c2ccccc21,-94.8% (active)
18,O=C1c2cccc3c(N4CCN(c5ccccc5)CC4)ccc(c23)C(=O)N1c1cccc(-c2nn(-c3ccccc3)cc2-c2nc3ccccc3s2)c1,88.8%
19,O=C(c1ccc(O)cc1)C1[C@H](c2ccccc2Br)[C@@H](c2ccccc2)NC12C(=O)Nc1ccccc12 (some centres not stated),71.6%

row,SMILES,growth
1,COc1ccc(-c2cc(C(=O)N=Nc3c(O)[nH]c4ccc(Cl)cc34)c3ccccc3n2)cc1,90.1%
2,CC(C)(C)OC(=O)N1CCC2(CC1)Oc1ccccc1[C@H]1CC(c3ccc(Br)cc3)=NN12,90%
3,Cc1cc(C(NC(=O)CCCCCNc2cccc3c2C(=O)N(C2CCC(=O)CC2=O)C3=O)c2cccc(N(C)C)c2)c(O)c2ncccc12 (configuration not stated),-11.8% (active)
4,O=C(c1ccc(O)cc1)C1[C@H](c2ccc(Cl)cc2)[C@@H](c2ccccc2)NC12C(=O)Nc1ccc(Br)cc12 (some centres not stated),-49% (active)
5,Cc1ccc(C(=O)C[n+]2cccc3c4ccccc4ccc32)cc1,10.4%
6,C#CCN(C)CCCOc1ccc(N(CC)C(=O)c2cc(C(C)C)c(O)cc2O)cc1Cl,-51.5% (active)
7,O=C(OCCOCCO)N(c1cccc(Br)c1)c1nc(SCCN2CCOCC2)nc2c1cnn2CC(Cl)c1ccc(Br)cc1 (configuration not stated),-29.1% (active)
8,COc1ccc(-c2nc3ccc(-c4nnc(SCC(=O)Nc5ccc(/C(C)=N\O)cc5)o4)cc3[nH]2)cc1,-20.5% (active)
9,Clc1ccc2c(NCCNC34CC5CC(CC(C5)C3)C4)ccnc2c1,-80.4% (active)
10,CCOc1ccc(-c2cc(-c3cc(C(C)C)c(O)cc3C)nn2-c2ccc(S(N)(=O)=O)cc2)cc1,65.8%
11,Cc1ccc(N=Nc2c(N)nn3c(-c4cc5cc(Br)ccc5oc4=O)ccnc23)cc1,82%
12,COc1ccc(SC2c3cc(OC)ccc3Oc3nc(N)c(C#N)c(N)c32)cc1 (configuration not stated),91.3%
13,O=C1Nc2ccc(F)cc2/C1=C/C(=O)c1cc2ccccc2oc1=O,71.2%
14,COc1ccc2[nH]cc(-c3cc(N)n4nc(-c5c[nH]c6ccccc56)cc4n3)c2c1,-93.4% (active)
15,O=C1Nc2cc(-c3ccc(NS(=O)(=O)c4ccc(F)c(Cl)c4)cc3)ccc2/C1=C/c1ccc[nH]1,50.3%
16,CCOC(=O)/C(F)=C/C1CC1C1CCN(C(=O)OC(C)(C)C)CC1 (configuration not stated),94%
17,CN1CCN(CCS(=O)(=O)Nc2cc(-c3ccc4ncnc(Nc5ccc(F)c(Cl)c5)c4c3)cnc2Cl)CC1,-90.5% (active)
18,N#Cc1cc(-c2ccc3ncnc(N4CCc5cc(F)c(Cl)cc54)c3c2)cnc1N,50.6%
